Screening data (PubChem BioAssay)
A selection: hits, their analogues and other compounds. The true share with any hit is near 8%.
HT1080NT lethal: qHTS for induction of synthetic lethality in tumor cells producing 2HG: qHTS for the HT-1080-NT fibrosarcoma cell line; HT-1080-NT fibrosarcoma viability, CellTiter-Glo ATP luminescence, 48 h; Potency, µM (highest dose often 46.1 µM), without a hit: at the highest dose activity, negative = less viability, usual class: cytotoxic; hit rate 1.6% among 360,000;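 also: NT is the 2HG producing partner of a matched IDH1 knockdown line; 0% = DMSO-treated cells and -100% = media-only wells without cells; nearly all actives have a fitted effect of over 55% in size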
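Compounds were tested in concentration-response format on HT-1080-NT cells for 48 hours at 37 degrees C. Cell viability came from CellTiter-Glo luminescence; curves were classified by r2, response magnitude and activity.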
SW480 rereplic: A quantitative high throughput screen for small molecules that induce DNA re-replication in SW480 colon adenocarcinoma cells; SW480 DNA re-replication, Hoechst DNA content imaging, 48 h; Potency, µM (series often up to 46.1 µM), for inactives: top-dose re-replication activation, most hits filed as activators; hit rate 1.8% among 340,000; AID 624297, 2012; also: % of control where 0% means no effect; nearly all actives have a fitted effect of over 55% in size
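Image-based read-out: total Hoechst fluorescence of nuclei (405 nm excitation, 500-530 nm emission), with hits raising the fraction of high-intensity nuclei. SW480 colon cells incubated 48 hr with compounds at 37 C.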
MCF10A rereplic: A quantitative high throughput screen for small molecules that induce DNA re-replication in MCF 10a normal breast cells | MCF 10A DNA re-replication, Hoechst nuclear intensity, 48 h | Potency, µM (series often up to 46.1 µM), for the others: top-dose activity, positive = re-replication, usual class: activators | hit rate 2.9% among 350,000 | AID 624296, 2012; also: % of control where 0% means no effect; nearly all actives have a fitted effect of over 50% in size
HT1080 IDH1KD tx: qHTS for induction of synthetic lethality in tumor cells producing 2HG: qHTS for the HT-1080-IDH1KD cell line; HT-1080 IDH1 knockdown viability, ATP luminescence, 48 h; Potency, µM (doses to about 46.1 µM), for inactives: top-dose activity, negative = toxicity, most hits filed as cytotoxic; hit rate 2% among 360,000;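 also: 0% = DMSO wells and -100% = cell-free medium wells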
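Luminescent ATP read-out (CellTiter-Glo, 10 min at room temperature) after 48 h compound exposure at 37 °C gave viability of IDH1-knockdown HT-1080 cells. Activity was normalised to DMSO and cell-free wells, then fitted as concentration-response curves.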
KB-V1 cytotox: qHTS assay for MDR1-selective chemotherapeutics: Primary screen using the drug-selected MDR subline cells KB-V1; KB-V1 MDR cells viability, CellTiter-Glo, 72 h; Potency, µM (highest dose often 46.1 µM), most hits filed as cytotoxic; hit rate 3.4% among 400,000; AID 1347076, 2019; also: % is scaled to controls: 0 for no effect and ±100 for the full control effect; nearly all actives have a fitted effect of over 60% in size
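In this primary screen, KB-V1 cells overexpressing P-gp are incubated with library compounds (lowest to highest concentration) for 72 h at 37 degrees C before a luminescent ATP viability read.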
KB-3-1 tox: qHTS assay for MDR1-selective chemotherapeutics: Primary screen using the parental adenocarcinoma cell KB-3-1; KB-3-1 viability, CellTiter-Glo ATP luminescence, 72 h; Potency, µM (highest dose often 46.1 µM), most hits filed as cytotoxic; hit rate 1.4% among 400,000; AID 1347075, 2019; also: % is scaled to controls: 0 for no effect and ±100 for the full control effect; nearly all actives have a fitted effect of over 60% in size
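Cells are dispensed, compounds pinned in, plates held at 37 °C for 72 h, then CellTiter-Glo is added and luminescence read after 10 minutes. Cell line: parental KB-3-1 in phenol-red-free DMEM, 10% FBS.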
* = called active by the depositor; i = inactive; ? = inconclusive; . = no result shown; [ ] = remark or other dose. Calls follow the shape of the dose curve; as a rule, active = well fitted curve in the direction sought with a large enough effect; inconclusive = small, poorly fitted or top-dose-only effect, or another doubt; inactive = no such curve, though single readings can be large; an effect the other way counts as inactive or inconclusive. Potency is read from the fitted curve at half-maximal effect.

SMILES | HT1080NT lethal | SW480 rereplic | MCF10A rereplic | HT1080 IDH1KD tx | KB-V1 cytotox | KB-3-1 tox
Cc1ccc(P(=O)(c2ccc(C)cc2)[C@@H](NC(c2ccccc2)c2ccccc2)c2ccccc2)cc1 | 14.6µM* | . | . | 16.4µM* | 20.6µM* | ?
CN1CCN(c2ccc(NC(=O)c3ccc(-c4ccc(Cl)cc4)o3)cc2)CC1 | 5.8µM* | ? | 23.1µM* | 8.2µM* | ? | ?
CCOC(=O)N1CC=C2C(C#N)=C(N)C(C#N)(C#N)[C@H](c3ccc(OCC)c(OCC)c3)[C@H]2C1 | -4.2% | 4.1% | 0.1% | ? | 8.2µM* | i
CCCCCCCn1c(=N)n(CC(O)c2ccco2)c2ccccc21 (stereo not drawn) | 16.4µM* | -37.6% | ? | 23.1µM* | ? | i
Cc1cc(C)c2c(c1)/C(=C/C(=O)c1ccc(Br)s1)C(=O)N2 | ? | 19.6% | ? | ? | 23.1µM* | 18.4µM*
Cc1cccc(OC2(c3ccccc3)OC(=O)c3ccccc32)c1C (stereo not drawn) | -4.0% | ? | 3.8% | -23.1% | 14.6µM* | i
Cc1cccc(NC(=O)CN2C(=O)C3(SCC(=O)N3c3ccccc3)c3ccccc32)c1 (stereo not drawn) | . | . | . | . | ? | i
CC(C)c1ccc(-n2c(-c3ccccc3)c[n+]3c2CCc2ccccc2-3)cc1 | 8.2µM* | -0.2% | ? | 7.31µM* | i | 2.59µM*
O=C(CSC1=NCCS1)NCc1ccco1 | 3.0% | ? | 23.1µM* | 0.1% | i | i
CCOC(=O)c1ccc(NC(=O)CN2c3ccccc3S(=O)(=O)c3ccccc32)cc1 | . | . | . | . | i | i
O=C(N/N=C/c1ccc([N+](=O)[O-])o1)c1ccc(O)cc1 | 5.8µM* | ? | ? | 6.51µM* | ? | ?
CC(NC(=O)c1cc(-c2ccc3c(c2)OCO3)nc2ccccc12)C(C)(C)C (stereo not drawn) | -1.8% | 7.4% | ? | -4.7% | 16.4µM* | i
CCN1C(=O)c2ccccc2S(=O)(=O)c2ccc(C(=O)NCc3ccccc3)cc21 | . | . | . | . | i | i
CCc1ccc(C2CC(=O)c3c([nH]c(C(=O)OCC4CCCCC4)c3C)C2)cc1 (stereo not drawn) | . | . | . | . | i | i
CCN1CCN(c2ccc(S(=O)(=O)N3CCCCC3)cc2NC(=O)/C=C/c2cc(OC)ccc2OC)CC1 | -27.1% | 149.0% | 20.6µM* | -22.4% | ? | i
O=C(NC(=S)Nc1ccccc1C(F)(F)F)c1ccccc1F | -16.9% | -3.2% | 10.3µM* | -21.2% | i | i
N#C/C(=C/c1ccc(N2CCOCC2)o1)c1ccc(Br)cc1 | ? | 5.8µM* | 5.8µM* | ? | 18.4µM* | ?
CC(C)c1nc2oc3c(NCc4ccccn4)ncnc3c2c2c1COC(C)(C)C2 | 14.1% | -0.7% | -16.5% | -2.2% | i | i
NC(=S)n1[nH]c(-c2ccc([N+](=O)[O-])cc2)c(N=Nc2ccc(O)cc2)c1=O | 0.8% | -16.7% | 11.4% | -16.7% | i | i
COc1ccc(OC)c(NC(=O)c2cc3n(n2)C(C(F)(F)F)CC(c2ccc4c(c2)OCO4)N3)c1 (stereo not drawn) | ? | 12.6% | 4.3% | ? | 11.6µM* | ?
COc1ccc(-c2noc(CSc3nnc(Cc4ccccc4)n3-c3ccc(Cl)cc3)n2)cc1 | ? | 18.7% | ? | ? | 11.6µM* | i
N#C/C(=C\c1ccccn1)c1nc2ccccc2s1 | ? | 16.4µM* | 14.6µM* | -27.7% | ? | i
CCCN(CC(=O)Nc1ccccc1OC)C(=O)c1ccc2[nH]c3c(c2c1)CC(C)CC3 (stereo not drawn) | -1.6% | 11.2% | ? | -21.4% | 16.4µM* | ?
O=C(C1CCC(Cn2c(=O)c3sccc3n(Cc3ccccc3)c2=O)CC1)N1CCCCC1 (stereo not drawn) | . | . | . | . | i | i
CCC(C)NC(=O)COC(=O)c1oc2ccccc2c1CSc1ccc(Cl)cc1 (stereo not drawn) | -0.8% | 0.92µM* | -0.8% | -4.3% | i | i
SMILES | HT1080NT lethal | SW480 rereplic | MCF10A rereplic | HT1080 IDH1KD tx | KB-V1 cytotox | KB-3-1 tox
COc1ccc(C(=O)C2CCCN(Cc3cnc(N4CCCC4)s3)C2)cc1OC (stereo not drawn) | -17.9% | -0.8% | -1.6% | -11.5% | i | i
COc1cc2c(cc1NC(=O)CN(C)Cc1cccc(OC)c1OC)oc1ccccc12 | -2.8% | ? | 7.31µM* | -28.1% | ? | i
CCc1ccc(C(=O)C(C)CN2CCCCC2)cc1 (stereo not drawn) | . | ? | 8.6% | . | . | .
O=C(O)c1ccc(N/N=C/c2cn(Cc3ccccc3F)c3ccccc23)cc1 | ? | ? | 20.6µM* | ? | i | ?
O=C(Nc1ccccc1N1CCCCC1)c1ccc([N+](=O)[O-])o1 | 0.4% | ? | ? | 1.8% | ? | ?
COc1ccc2c(c1)C/C(=C\c1ccc(N(C)C)cc1)C2=O | . | . | . | . | i | i
OCCCn1c(-c2ccccc2)nc(=S)c2c1CCCC2 | -5.2% | -10.8% | 0.0% | -7.2% | i | i
Cc1ccnc2c(Cl)c(Cl)ccc12 | . | . | . | . | i | i
CCOc1nc(NC(=O)NS(=O)(=O)Oc2ccc(Cl)cc2)nc(-c2ccccc2)n1 | . | . | . | . | i | i
Fc1cccc(-n2cc(-c3ccccc3)c3c(=S)nc[nH]c32)c1 | -14.4% | 4.3% | 8.8% | ? | i | ?
O=C(Cc1ccc(Cl)cc1)Nc1ccccc1N1CCN(C(=O)c2ccccc2)CC1 | -16.3% | ? | 18.4µM* | -29.7% | ? | i
COc1cc2c(cc1OC)C(C)N(C(=O)CCNC(=O)c1ccccc1)CC2 (stereo not drawn) | -2.4% | -2.3% | 4.6% | 11.3% | i | i
Cc1c(C(=O)NCc2ccccn2)sc2nc(-c3ccc(F)cc3)cn12 | -3.5% | -23.5% | ? | ? | i | ?
Cc1cccc(NC(=S)N(CCN(C)C)Cc2cc3cccc(C)c3[nH]c2=O)c1 | -14.0% | ? | 3.3% | -8.5% | 16.4µM* | i
CCn1c(=O)c(C(=O)Nc2nc3ccccc3[nH]2)c(O)c2ccccc21 | 7.31µM* | ? | 9.2µM* | 10.3µM* | 1.16µM* | 11.6µM*
Clc1ccc(CNc2ncnc3nc[nH]c23)cc1 | . | . | . | . | i | i
COc1ccc(NC(=O)c2c(-c3ccc(C)cc3)nnc3ccccc23)c(OC)c1 | . | . | . | . | i | i
COc1ccc(NC(=O)NCCN2CCc3ccccc3C2)cc1 | -0.9% | -3.1% | -1.6% | 1.2% | i | i
COc1ccc(-c2noc(-c3ccc(NCc4ccc(C)cc4)c([N+](=O)[O-])c3)n2)cc1OC | . | . | . | . | i | i
O=S(=O)(NCCNS(=O)(=O)c1ccc(F)cc1)c1ccc(F)cc1 | 5.4% | -9.9% | -0.3% | -4.6% | i | i
CCNc1ccc(/C=C/c2ccnc3ccccc23)cc1 | . | . | . | . | i | ?
